Reference: the supplement of paper PMC11577813, “Eurasian spruce bark beetle detects lanierone using a highly expressed specialist odorant receptor, present in several functional sensillum types” (BMC Biology, 2024)
± gives the standard deviation of the averaged measurements.

The compounds below were run on (4S)-cis-verbenol A-neuron OSN class (assay: net action potential response of A-neuron (blank-subtracted) (spikes/s (Hz)); higher = stronger excitation). Conditions: 10 µg on filter paper; neuron: A neuron (large spike amplitude).
Method: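 Single sensillum recordings from antennal olfactory sensilla of live adult Ips typographus. Each compound was 10 µg in paraffin oil on filter paper, delivered as a 0.5 s puff. Net response = spikes in the first 0.5 s of response minus the 0.5 s pre-stimulus count, doubled to give Hz, with blank response subtracted. Values are for the large-spike A-neuron class of each of seven sensillum types that co-house the lanierone B-neuron; N = 1-4 sensilla, averaged.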

Compound | net action potential response
C[C@@H]1C(=O)C[C@H]2C[C@@H]1C2(C)C [(+)-Isopinocamphone] | -0.667 ± 4.6
CC(=O)OC/C=C(\C)CCC=C(C)C [Geranyl acetate] | -2.67 ± 4.2
CC12CCC(CC1=O)C2(C)C (racemic) [(±)-Camphor] | -2.67 ± 8.1
CCCCCC=O [Hexanal] | 0.667 ± 5
C=CC(=C)C[C@@H](O)CC(C)C (racemic) [(±)-Ipsenol] | 1.33 ± 4.2
CCC(C)CO (racemic) [(±)-2-Methyl-1-butanol] | -1.33 ± 4.2
Cc1ccc(C(C)C)cc1 [p-Cymene] | -2 ± 4
CC(=O)c1ccccc1 [Acetophenone] | 0.667 ± 1.1
CC1=CC(=O)[C@@H]2C[C@H]1C2(C)C [(-)-Verbenone] | 24.7 ± 25
CC1=CCC2CC1C2(C)C (stereo not drawn) [(-)-α-Pinene] | -2.67 ± 3.1
C=C(C)C1CC=C(C)C(=O)C1 (racemic) [(±)-Carvone] | 2 ± 4
C=CC(C)(C)O [2-Methyl-3-buten-2-ol] | -4 ± 4
C=CC(O)CCCCC (racemic) [(±)-1-Octen-3-ol] | 2.67 ± 3.1
CC1(C)C2CC=C(CO)C1C2 (racemic) [(±)-Myrtenol] | 4.67 ± 1.1
